Experimental data as given in PubChem BioAssay.
Active and inactive are the calls of the source.

Experiments:
[1] = compound effects on lung adenocarcinoma cell viability – A549, calcein-AM fluorescence, 48 h, basal, profiling panel (AID 1162); settings: higher = more signal
[2] = compound effects on differentiated 3T3-L1 adipocyte viability – cell-based, 3T3-L1 adipocytes, calcein-AM fluorescence, 48 h, basal, profiling panel (AID 1163); settings: 3T3-L1 adipocytes viability, higher = more signal
[3] = compound effects on hepatocellular carcinoma cell viability – HepG2, calcein-AM fluorescence, 48 h, basal, profiling panel (AID 1164); settings: higher = more signal
[4] = compound effects on multiple myeloma cell viability – MM1S, calcein-AM fluorescence, 48 h, basal, profiling panel (AID 1165); settings: higher = more signal;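 also: viability of MM1S multiple myeloma cells under basal unstimulated conditions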
[5] = calcein-AM signal in unstimulated myeloma cells – cell-based, calcein-AM fluorescence, 48 h, PK04 Diversity Set, profiling panel (AID 1166); settings: RPMI8226 myeloma viability, higher = more signal;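 also: cells grown under basal conditions without added stimulus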
[6] = JC-1 mitochondrial signal, unstimulated HepG2 cells – cell-based, JC-1 fluorescence, 24 h, 100 nL compound, profiling panel (AID 1167); settings: HepG2 mitochondrial potential, higher = more signal
[7] = JC-1 mitochondrial signal, unstimulated adipocytes – cell-based, JC-1 fluorescence, 3T3-L1 adipocytes, 24 h, 100 nL compound, profiling panel (AID 1168); settings: JC-1 mitochondrial fluorescence, higher = more signal, called active from +8 up or from −8 down
[8] = JC-1 mitochondrial signal, unstimulated myeloma cells – cell-based, JC-1 fluorescence, RPMI8226, 24 h, 100 nL compound, profiling panel (AID 1169); settings: JC-1 mitochondrial potential fluorescence, higher = more signal
[9] = JC-1 mitochondrial signal, unstimulated MM1S myeloma – cell-based, JC-1 fluorescence, 24 h, 100 nL compound, profiling panel (AID 1170); settings: MM1S mitochondrial potential, higher = more signal
[10] = resazurin metabolic signal in A549 cells – cell-based, resazurin fluorescence, 24 h, PK04 Diversity Set, profiling panel (AID 1171); settings: A549 viability, higher = more signal, called active from +8 up or from −8 down
Also: test concentration not given here.

SMILES | z-score [1] | z-score [2] | z-score [3] | z-score [4] | z-score [5] | z-score [6] | z-score [7] | z-score [8] | z-score [9] | z-score [10]
O=C1[C@H]2[C@H]3[C@H](O)[C@H](O)CC(=NOCc4ccccc4)[C@@H]3CC[C@H]2C(=O)N1C1CCCCC1 | -0.128 | -1.08 | -0.622 | -0.615 | 0.0958 | -1.19 | -0.652 (inactive) | 0.886 | -0.101 | 0.36 (inactive)
COC(=O)CC1OC1[C@H](C)[C@@H](OC)C(C)C (stereo not given in full) | 0.285 | 0.0498 | 1.66 | -3.45 | 0.045 | 1.74 | 0.269 (inactive) | 0.666 | -0.796 | -0.292 (inactive)
CCOC(=O)CCN1C(=O)[C@H]2[C@H]3[C@H](O)[C@H](O)CC(=O)[C@H]3CC[C@H]2C1=O | -0.439 | 1.43 | 0.0368 | -0.904 | -0.122 | -0.103 | -0.237 (inactive) | 0.0295 | -1.28 | -0.125 (inactive)
Cc1ccc(S(=O)(=O)N[C@@H]2COC(=O)[C@H](C)COC(=O)CC=C[C@H]2C)cc1 | 0.449 | 0.518 | 0.53 | 0.228 | 0.274 | 0.539 | -0.0933 (inactive) | 1.06 | 0.34 | 0.317 (inactive)
O=C1C2C=CC(C(O)c3ccc([N+](=O)[O-])cc3)N(Nc3ccc([N+](=O)[O-])cc3)C2C(=O)N1c1ccccc1 (stereo not given) | -0.682 | -1.1 | 0.0069 | -0.0432 | -1.81 | -2.27 | -2.73 (inactive) | -1.01 | -1.48 | -0.402 (inactive)
COCCNC(=O)OCC1CCCC2(CC(OC(=O)NCCc3ccc(F)cc3)CC(CCC(=O)N[C@@H](C)C(=O)OC)O2)O1 (stereo not given in full) | 1.26 | -0.144 | 0.0479 | -0.491 | 0.253 | -0.198 | 0.836 (inactive) | -0.156 | -1 | 1.06 (inactive)
O=C1[C@H]2[C@H]3[C@H](O)[C@H](O)CC(=NO[C@@H]4O[C@H](CO)[C@@H](O)[C@H](O)[C@H]4O)[C@@H]3CC[C@H]2C(=O)N1c1ccc(F)cc1F | -0.234 | 0.269 | -0.87 | 0.506 | -0.165 | 0.717 | 0.738 (inactive) | -0.079 | 0.256 | -0.126 (inactive)
C[C@@H]1C=CCC(=O)OC[C@H](C)C(=O)N2CCC[C@H]2C(=O)OC1 | -0.581 | 0.0764 | -0.492 | 0.13 | -0.665 | -0.248 | -1.27 (inactive) | 0.363 | -0.583 | -0.0059 (inactive)
C[C@@H]1CCC2C(=O)N(Cc3ccccc3)C[C@@H](O)CN2[C@H]1c1ccc(Br)cc1 (stereo not given in full) | 0.247 | 0.13 | 0.229 | 0.314 | 0.447 | 0.687 | 0.303 (inactive) | -0.878 | 1.35 | 0.269 (inactive)
CC(CCN1CCc2nc(-c3ccccc3)c(-c3ccccc3)cc2C1)=NO[C@@H](C)c1cn([C@H](CO)Cc2ccccc2)nn1 | 2.69 | 0.343 | 1.4 | -0.352 | -0.0077 | 1.87 | -0.353 (inactive) | 0.555 | 0.41 | -0.81 (inactive)
CN(C)c1ccc(C(O)C2C=CC3C(=O)N(c4ccccc4)C(=O)C3N2Nc2ccccc2F)cc1 (stereo not given) | -0.225 | -0.528 | -0.799 | -0.343 | -1.18 | -2.24 | -1.08 (inactive) | 0.109 | -0.0359 | -0.416 (inactive)
C=C(/C(=C/C[C@@H](OC(=O)c1ccncc1)c1ccc(OCCO)cc1)c1cnc2ccccc2c1)C(C)C | 0.476 | 0.443 | -0.477 | -1.78 | 0.448 | 2.2 | -0.883 (inactive) | -0.736 | -0.48 | -0.464 (inactive)
O=C1CCCC2OC12C(O)CCc1ccccc1 (stereo not given) | -0.202 | -0.0344 | -0.229 | 0.561 | -0.908 | 0.287 | 0.279 (inactive) | -0.278 | 0.353 | -0.81 (inactive)
COC(=O)[C@@]1(Cc2ccc(OC)cc2)[C@H]2c3cc(C(=O)N4CCCC4)n(Cc4cc(F)c(F)c(F)c4)c3C[C@H]2CN1C(=O)c1ccccc1 | -1.19 | -0.0755 | -0.521 | -1 | -3.11 | 1.31 | -1.6 (inactive) | -0.87 | -1.2 | -1.08 (inactive)
CCN1C(=O)[C@H]2[C@H]3[C@H](O)[C@H](O)CC(=NO[C@@H]4O[C@H](CO)[C@@H](O)[C@H](O)[C@H]4O)[C@@H]3CC[C@H]2C1=O | 1.05 | 0.462 | 0.484 | -0.944 | 0.0072 | -0.608 | 0.725 (inactive) | 0.14 | -0.385 | -0.859 (inactive)
CN(C)CCCNC(=O)[C@@H]1c2ccccc2C(=O)N(Cc2cc(F)cc(C(F)(F)F)c2)[C@H]1c1ccc(CO)cc1 | -0.276 | 0.239 | -0.318 | 0.137 | 0.606 | 1.3 | -0.557 (inactive) | 0.735 | -0.195 | 0.0923 (inactive)
